Screening results deposited in PubChem by National Center for Advancing Translational Sciences (NCATS).
D3 ag: agonists of human D3 dopamine receptor. P35462. D3R DiscoveRx beta-arrestin cells, luminescence, 90 min. max activation, %. hit rate 0.58% among 410,000. AID 652048; in the data active means max activation above about 30%; further: 0% is about no effect
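Agonist-mode cell screen: cells plated at 1500/well and incubated overnight at 37 °C, then exposed to library compounds for 90 min at 37 °C. Detection reagent was added for 30–60 min at room temperature, and luminescence was read.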
D1 antagonist: antagonists of human D1 dopamine receptor. HEK293 TREx D1 cells, calcium flux, dopamine EC80; active compounds read low. activity change, negative = inhibition, % at 10 µM. hit rate 3.2% among 360,000. AID 504652; in the data active means activity change below about -30%; further: on the % scale 0 is the no-effect control and ±100 the full control effect
Target sequence (P21728 whole entry, looked up): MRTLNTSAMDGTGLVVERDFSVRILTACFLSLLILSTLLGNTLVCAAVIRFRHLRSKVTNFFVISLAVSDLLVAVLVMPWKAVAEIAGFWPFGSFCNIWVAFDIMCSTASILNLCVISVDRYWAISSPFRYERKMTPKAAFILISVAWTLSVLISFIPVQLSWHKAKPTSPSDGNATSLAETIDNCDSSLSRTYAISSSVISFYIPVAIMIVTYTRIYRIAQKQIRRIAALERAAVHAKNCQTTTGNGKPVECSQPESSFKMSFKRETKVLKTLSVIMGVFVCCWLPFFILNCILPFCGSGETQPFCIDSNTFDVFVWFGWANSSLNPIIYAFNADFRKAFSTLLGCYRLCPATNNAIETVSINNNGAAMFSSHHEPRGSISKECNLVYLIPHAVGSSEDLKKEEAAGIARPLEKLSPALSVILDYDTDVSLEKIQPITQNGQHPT
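Calcium flux readout: force-coupled, inducible Hek293 Trex D1 line, cells induced overnight at 30 C with tetracycline, dye-loaded 30–90 min at RT. Antagonism scored against EC80 dopamine challenge given 180 s after compound.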
D1 ag: activates the human D1 dopamine receptor; HEK293 T-REx D1 cells, calcium flux, agonist mode; hit rate 1% among 360,000; activation, % at 2 µM; P21728; in the data active means activation above about 30%; further: 0% is about no effect
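Inducible HEK293 T-REx D1 cells, force-coupled to calcium signalling, were plated at 4000 cells/well with tetracycline and held overnight at 30 C. After no-wash calcium dye loading, compound-evoked calcium rise over 180 s flagged agonists.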
D3 antag: antagonists of human D3 dopamine receptor; P35462; D3R cells, DiscoveRx beta-arrestin luminescence, antagonist mode; active compounds read low; max response, negative = inhibition, %; hit rate 2.5% among 360,000; in the data active means max response below about -50%; inconclusive means no clear call, values can overlap the other calls; further: on the % scale 0 is the no-effect control and ±100 the full control effect
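Cells plated overnight at 1500 cells/well, then exposed to library compounds with dopamine controls for 90 minutes at 37 degrees C. DiscoveRx reagent added for 30–60 minutes at room temperature; luminescence read, quantitative HTS format.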
D1 PAM: human D1 dopamine receptor positive modulation; P21728; HEK293 TREx D1 cells, calcium flux, dopamine EC20 potentiation; potentiation, % at 10 µM; hit rate 0.036% among 360,000; in the data active means potentiation above about 30%; further: 0% is about no effect
* hit, by the source's call. Shown are actives, neighbours in structure and some others; about 6% of the full set was active somewhere.

What do the screens show for `CCc1ccccc1N(C)S(=O)(=O)c1ccc2c(c1)C(C)(C)C(=O)N2C`?
D3 ag: -8; D1 antagonist: -18; D1 ag: 13; D1 PAM: -3

How did COc1cc(NC(=O)C2CCN(S(=O)(=O)c3c(C)noc3/C=C/c3c(C)cc(C)cc3C)CC2)cc(OC)c1 do in these assays?
D3 ag: 0; D1 antagonist: 2; D1 ag: 5; D1 PAM: -1

What do the screens show for `CCOC(=O)c1ccc(NC(=S)N2CCCC(C(=O)N3CCCC3)C2)cc1` (centres undefined)?
D3 ag: 6; D1 antagonist: -89*; D1 ag: 2; D3 antag: 20; D1 PAM: -10

Results for CC(C)(C)c1ccc(OCCNCc2ccccc2)cc1 ?
D3 ag: -16; D1 antagonist: 10; D1 ag: 43*; D3 antag: -53*; D1 PAM: 23

What do the screens show for `Cc1ccccc1OCCOC(=O)c1ccc(S(=O)(=O)N2CCCC2)cc1`?
D3 ag: 2; D1 antagonist: -31*; D1 ag: 13; D3 antag: -20; D1 PAM: -1

How did CCc1cccc(C)c1NC(=O)c1cnn(-c2ccc(F)cc2)c1-n1cccc1 do in these assays?
D3 ag: -15; D1 antagonist: 19; D1 ag: 5; D1 PAM: -1

Results for O=C(Nc1cccc(Cl)c1)c1ccc2nc(Cc3ccccc3)oc2c1 ?
D3 ag: -18; D1 antagonist: -3; D1 ag: 8; D1 PAM: -1

How did CC(=O)c1c(C)[nH]c(C(=O)NCc2ccco2)c1C do in these assays?
D3 ag: 3; D1 antagonist: -64*; D1 ag: 2; D3 antag: 3; D1 PAM: -8

Results for COc1ccccc1C(=O)NC(=S)Nc1ccc(Cc2ccncc2)cc1 ?
D3 ag: 1; D1 antagonist: 48; D1 ag: 19; D3 antag: 36; D1 PAM: 39*

How did COc1ccc(CN2CCC(Cc3ccccc3)CC2)c(C)c1C do in these assays?
D3 ag: -22; D1 antagonist: -19; D1 ag: 5; D3 antag: -19; D1 PAM: -8

How did CCCCNC(=S)Nc1ccc(Cl)cc1 do in these assays?
D3 ag: -7; D1 antagonist: -33*; D1 ag: 10; D3 antag: 17; D1 PAM: 3

How did CC1(Oc2ccccc2-c2ccno2)CCN(Cc2csc3ccccc23)C1 (centres undefined) do in these assays?
D3 ag: -21; D3 antag: -78*

What do the screens show for `Cc1ccc(C)c(N2CCN(C(=O)CCS(=O)(=O)c3ccc4c(c3)CC(=O)N4C)CC2)c1`?
D3 ag: -9; D1 antagonist: 8; D1 ag: 5; D1 PAM: 3

How did CC[C@H]1OC(=O)[C@H](C)[C@@H](O[C@H]2C[C@@](C)(OC)[C@@H](O)[C@H](C)O2)[C@H](C)[C@@H](O[C@@H]2O[C@H](C)C[C@H](N(C)C)[C@H]2O)[C@](C)(O)C[C@@H](C)[C@@H]2N[C@@H](COCCOC)O[C@@H]([C@H]2C)[C@]1(C)O do in these assays?
D3 ag: -8

How did CC(=NNC(=S)N1CC2CCC(CC2)C1)c1cccc(C)n1 do in these assays?
D3 ag: 1; D3 antag: -73*

What do the screens show for `COc1cccc(N2C(=O)CSC23C(=O)N(CC(=O)Nc2cccc(Cl)c2)c2ccccc23)c1` (centres undefined)?
D3 ag: 6; D1 antagonist: 0; D1 ag: 2; D1 PAM: -4

Results for Cc1ccc2c(C)c(C(=O)N(C)C(C)c3ccon3)oc2c1C (centres undefined) ?
D3 ag: -1; D1 antagonist: -39*; D1 ag: 2; D3 antag: 12; D1 PAM: -1

What do the screens show for `Cc1c(C(=O)N(Cc2ccccc2F)C2CCS(=O)(=O)C2)oc2ccc(F)cc12` (centres undefined)?
D3 ag: -8; D1 antagonist: 0; D1 ag: 5; D1 PAM: 1

What do the screens show for `O=C(Cn1c(=O)n(-c2ccc(Cl)cc2)c(=O)c2oc3ccccc3c21)Nc1ccccc1`?
D3 ag: 9; D1 antagonist: -11; D1 ag: 5; D1 PAM: -4

What do the screens show for `CCOc1ccc(CNC(=O)Cn2ccc3cc(S(=O)(=O)N4CCCCC4)ccc32)cc1`?
D3 ag: 0; D1 antagonist: -35*; D1 ag: 1; D1 PAM: -1
